{
  "source": "PubChem BioAssay (NCATS)",
  "note": "Records with an inconclusive call do not appear.",
  "data": [
    {"experiment": "qHTS for identification of novel therapeutic agents for treatment of microphthalmiaassociated transcription factor (MiT) renal cell carcinoma (RCC) (AID 1963991)", "conditions": "TFE3-RCC viability, CellTiter-Glo, 48 h; measured here: UOK124 Z-AUC; stronger effect = lower value", "outline": "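Viability of three TFE3-fusion renal carcinoma lines measured by CellTiter-Glo after 48 h treatment with each of 1912 compounds at 11 concentrations. Responses scaled between DMSO (100%) and empty wells (0%) before curve fitting.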", "values": [
      {"compound": "CC(=O)OCC(=O)[C@@]12OC(C)(C)O[C@H]1C[C@H]1[C@@H]3C[C@H](F)C4=CC(=O)C=C[C@]4(C)[C@@]3(F)[C@@H](O)C[C@@]12C", "z-score": 0.68},
      {"compound": "CC(C)=CCCC(C)=CCCC(C)=CCCC(C)=CCCC(C)=CCCC(C)=CCCC(C)=CCCC(C)=CCCC(C)=CCO", "z-score": 0.571},
      {"compound": "CN(CC=CC#CC(C)(C)C)Cc1cccc2ccccc12", "z-score": 0.58},
      {"compound": "CC=C1C2C=C(C)CC1(N)c1ccc(=O)[nH]c1C2", "note": "(configuration not stated)", "z-score": 0.297},
      {"compound": "O=c1[nH]c(=O)n([C@H]2C[C@@H](O)[C@@H](CO)O2)cc1I", "z-score": 0.166},
      {"compound": "COc1cc2c(cc1OC)[C@@H]1Cc3ccc(OC)c(OC)c3CN1CC2", "z-score": 0.474},
      {"compound": "CO[C@H]1C=CO[C@@]2(C)Oc3c(C)c(O)c4c(O)c(c(C=NN5CCN(C)CC5)c(O)c4c3C2=O)NC(=O)C(C)=CC=C[C@H](C)[C@H](O)[C@@H](C)[C@@H](O)[C@@H](C)[C@H](OC(C)=O)[C@H]1C", "z-score": 2},
      {"compound": "COc1cc(CNC(=O)CCCCC=CC(C)C)ccc1O", "z-score": 0.406},
      {"compound": "FC(F)(F)c1ccc(C=Cc2nc(COc3ccc(CCCCn4ccnn4)cc3)co2)cc1", "z-score": -1.14},
      {"compound": "C[C@]12C=CC(=O)C=C1CC[C@@H]1[C@@H]2[C@@H](O)C[C@@]2(C)[C@@H]1CC[C@]2(O)C(=O)CO", "z-score": 0.34},
      {"compound": "O=C(O)C1=CO[C@@H](O[C@@H]2O[C@H](CO)[C@H](O)[C@H](O)[C@H]2O)[C@@H]2C(CO)=CC[C@H]12", "z-score": 0.803},
      {"compound": "CCNC(=O)CCCC=CC[C@@H]1[C@H](C=CC(O)CCc2ccccc2)[C@@H](O)C[C@@H]1O", "note": "(some centres not stated)", "z-score": 0.311},
      {"compound": "CO[C@H]1/C=C\\O[C@@]2(C)Oc3c(C)c(O)c4c(O)c(c(C=NN5CCN(C6CCCC6)CC5)c(O)c4c3C2=O)NC(=O)C(C)=CC=C[C@H](C)[C@H](O)[C@@H](C)[C@@H](O)[C@@H](C)[C@H](OC(C)=O)[C@H]1C", "z-score": -2.38},
      {"compound": "N=C1SC(=Cc2ccc(-c3ccc4c(c3)C(=O)NC4=O)o2)C(=O)N1c1ccc(Br)cc1", "z-score": 0.836},
      {"compound": "CC[C@H]1OC(=O)[C@H](C)[C@@H](O[C@H]2C[C@@](C)(OC)[C@@H](O)[C@H](C)O2)[C@H](C)[C@@H](O[C@@H]2O[C@H](C)C[C@H](N(C)C)[C@H]2O)[C@](C)(O)C[C@H](C)C(=NOCOCCOC)[C@H](C)[C@@H](O)[C@]1(C)O", "z-score": -0.315},
      {"compound": "CC(C)c1onc(-c2c(Cl)cccc2Cl)c1COc1ccc(C=Cc2cccc(C(=O)O)c2)c(Cl)c1", "z-score": 0.847},
      {"compound": "CC(=O)OCC(=O)[C@@]1(O)CC[C@H]2[C@@H]3CCC4=CC(=O)C=C[C@]4(C)[C@@H]3[C@@H](O)C[C@@]21C", "z-score": 0.317},
      {"compound": "O=C(O)C1=NC(C(=O)O)CC(C=CN2c3cc(O)c(OC4OC(CO)C(O)C(O)C4O)cc3CC2C(=O)O)=C1", "note": "(configuration not stated)", "z-score": 0.431},
      {"compound": "CCCCC[C@H](O)C=C[C@H]1[C@H](O)CC(=O)[C@H]1CCCCCCC(=O)O", "z-score": 0.386},
      {"compound": "CN[C@H]1[C@@H](O[C@@H]2[C@H](O[C@@H]3[C@@H](O)[C@@H](O)[C@@H](N=C(N)N)[C@@H](O)[C@@H]3N=C(N)N)O[C@H](C)[C@@]2(O)C=O)O[C@@H](CO)[C@@H](O)[C@H]1O", "z-score": 1.27},
      {"compound": "COc1ccc2c(c1)CC[C@H]1[C@@H]2CC[C@]2(C)[C@@H](NCCCCCCN3C(=O)C=CC3=O)CC[C@H]12", "z-score": 0.647},
      {"compound": "C[C@@H]1O[C@@H](O[C@H]2CC[C@@]3(C)[C@H](CC[C@@H]4[C@H]3C[C@@H](O)[C@]3(C)[C@@H](C5=CC(=O)OC5)CC[C@]43O)C2)C[C@H](O)[C@@H]1O[C@H]1C[C@H](O)[C@H](O[C@H]2C[C@H](O)[C@@H](O)[C@@H](C)O2)[C@H](C)O1", "note": "(stereo in doubt)", "z-score": -1.68},
      {"compound": "CC[C@H](C)C(=O)O[C@H]1C[C@H](O)C=C2C=C[C@H](C)[C@H](CC[C@@H](O)C[C@@H](O)CC(=O)O)[C@H]21", "z-score": 0.809},
      {"compound": "CC[C@]1(O)C[C@H]2CN(CCC3=c4ccccc4=N[C]3[C@@](C(=O)OC)(c3cc4c(cc3OC)N(C)[C@H]3[C@@](O)(C(N)=O)[C@H](O)[C@]5(CC)C=CCN6CC[C@]43[C@@H]65)C2)C1", "z-score": -1.02},
      {"compound": "CCC=CC[C@H]1C(=O)CC[C@@H]1CC(=O)OC", "z-score": 0.558},
      {"compound": "CN[C@@H]1[C@@H](O)[C@@H](O[C@@H]2[C@@H](O)[C@H](O[C@H]3O[C@H](CN)[C@@H](O)[C@H](O)[C@@H]3O)[C@@H](N)C[C@@H]2NC(=O)[C@@H](O)CN)OC[C@]1(C)O", "z-score": 0.621},
      {"compound": "CO[C@H]1O[C@@H]2O[C@@]3(C)CC[C@@H]4[C@@H](C)CC[C@@H]([C@H]1C)[C@@]24OO3", "z-score": 0.926},
      {"compound": "CC1(C)[C@H]2CC[C@]3(C)[C@@H](C(=O)C=C4[C@@H]5C[C@@](C)(C(=O)O)CC[C@]5(C)CC[C@]43C)[C@@]2(C)CC[C@@H]1O", "z-score": 0.724},
      {"compound": "CCNC(=O)[C@H]1O[C@@H](n2cnc3c(N)nc(NCCc4ccc(CCC(=O)O)cc4)nc32)[C@H](O)[C@H]1O", "z-score": 0.527},
      {"compound": "CCOC(=O)[C@H]1O[C@H]1C(=O)N[C@@H](CC(C)C)C(=O)NCCC(C)C", "z-score": 0.357},
      {"compound": "CCN1C[C@H](C)n2c(c(O)c3c(=O)n(Cc4ccc(F)c(Cl)c4)nc(C(=O)NC)c32)C1=O", "z-score": 0.545},
      {"compound": "CC1(C)OC2CC3C4CC(F)C5=CC(=O)C=CC5(C)C4C(O)CC3(C)[C@]2(C(=O)CO)O1", "note": "(some centres not stated)", "z-score": 1.01}
    ]}
  ]
}
